# Assay results: article PMC4336329 (PLoS ONE, 2015)
# Screen size: about 310,000 compounds; about 14,000 (4.5%) showed an effect of 50% or more. The effect is printed as a negative number. The sample holds strong results, similar compounds and a random draw of the others, so the mix is not that of the screen.
# Biological target: human ether-à-go-go-related gene (hERG) potassium channel (human, UniProt Q12809)
# Assay: primary screen, population patch clamp on CHO cells stably expressing hERG; higher = less effect of the substance
# 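Further: peak tail current of the secondary pulse compared with the same well before compound.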
# human ether-à-go-go-related gene (hERG) potassium channel, sequence (Q12809 whole entry, looked up): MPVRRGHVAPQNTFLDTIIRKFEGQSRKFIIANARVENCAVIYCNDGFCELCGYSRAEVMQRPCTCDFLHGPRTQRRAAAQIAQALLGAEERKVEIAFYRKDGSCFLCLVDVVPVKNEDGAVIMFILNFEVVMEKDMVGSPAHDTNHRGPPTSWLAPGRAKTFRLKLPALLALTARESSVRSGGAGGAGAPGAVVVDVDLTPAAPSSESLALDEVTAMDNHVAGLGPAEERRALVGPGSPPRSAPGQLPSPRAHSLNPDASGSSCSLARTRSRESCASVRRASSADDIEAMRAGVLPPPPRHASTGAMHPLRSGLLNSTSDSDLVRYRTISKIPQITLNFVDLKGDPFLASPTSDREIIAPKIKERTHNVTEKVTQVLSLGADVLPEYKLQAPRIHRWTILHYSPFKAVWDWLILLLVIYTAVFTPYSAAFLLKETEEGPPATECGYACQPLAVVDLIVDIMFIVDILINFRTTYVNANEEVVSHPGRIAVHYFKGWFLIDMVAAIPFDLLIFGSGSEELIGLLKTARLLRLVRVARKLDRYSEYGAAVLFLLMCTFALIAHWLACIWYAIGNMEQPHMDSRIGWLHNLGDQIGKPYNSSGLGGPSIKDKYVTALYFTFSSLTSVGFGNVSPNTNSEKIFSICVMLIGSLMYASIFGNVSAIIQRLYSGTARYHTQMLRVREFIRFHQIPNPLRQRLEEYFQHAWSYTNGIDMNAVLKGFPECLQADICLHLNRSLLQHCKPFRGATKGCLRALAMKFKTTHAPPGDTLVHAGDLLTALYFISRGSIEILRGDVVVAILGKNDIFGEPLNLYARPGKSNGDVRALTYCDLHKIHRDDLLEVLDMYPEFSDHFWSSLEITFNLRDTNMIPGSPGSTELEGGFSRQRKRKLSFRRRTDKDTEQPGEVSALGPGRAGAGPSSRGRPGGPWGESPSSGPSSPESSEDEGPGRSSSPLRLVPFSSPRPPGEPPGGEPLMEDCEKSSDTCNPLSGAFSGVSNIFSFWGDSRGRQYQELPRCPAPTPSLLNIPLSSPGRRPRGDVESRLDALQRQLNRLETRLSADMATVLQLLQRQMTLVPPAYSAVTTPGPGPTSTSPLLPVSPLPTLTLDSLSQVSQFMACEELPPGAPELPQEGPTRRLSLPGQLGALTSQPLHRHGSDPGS
row,Compound,"hERG current change (%, negative = inhibition) at 10uM"
1,Br.C=CCN1CCc2c(cc(O)c(O)c2Cl)C(c2ccccc2)C1 (centres unmarked),-41%
2,Cc1cccc(OCC(=O)OCC(=O)c2c(N)n(C)c(=O)n(C)c2=O)c1,-13.1%
3,CCC(=O)c1ccccc1OCCN1CCN(CC)CC1.O=C(O)C(=O)O,-13.7%
4,Nc1c(C(=O)NC2CCCC2)c2nc3ccccc3nc2n1N,25.1%
5,CCN1CCN(c2ccc(S(=O)(=O)N3CCCCC3)cc2NC(=O)/C=C/c2cc(OC)ccc2OC)CC1,-52.7%
6,O=C(NCCc1c[nH]c2ccccc12)C1CCN(S(=O)(=O)c2ccc(F)cc2)CC1,-28.3%
7,Cc1c(Cl)cccc1NC(=S)NC1CCCC1,-5.1%
8,Cc1n[nH]c(=O)nc1N1CCc2ccccc2C1,4.47%
9,COc1ccc(/C=C(\NC(=O)c2ccccc2)C(=O)N2CCN(C)CC2)cc1,-76.3%
10,COc1ccc(CCNC(=O)c2cn3ccc(C)cc3n2)cc1OC,1.66%
11,COc1cccc(N2CCN(CC(=O)NCc3ccccc3)CC2)c1,-5.53%
12,O=C(CCn1c(=O)c2ccccc2n(Cc2ccccc2)c1=O)NC1CCN(Cc2ccccc2)CC1,-42.5%
13,Cc1ccc(C(=O)N/C(=C\c2ccco2)C(=O)NCCN2CCOCC2)cc1C,-3.01%
14,OCCC1CN(Cc2cccc3nccnc23)CCN1Cc1ccc(F)c(F)c1 (centres unmarked),-56.4%
15,COc1ccc(NS(=O)(=O)c2c(C)n(C)c(=O)n(C)c2=O)cc1,15.5%
16,COc1ccc(C2CC(=O)C=C(NCC3CCCO3)C2)cc1 (centres unmarked),-9.1%
17,O=C1C=C(Nc2ccccc2)CC(c2ccccc2)C1 (centres unmarked),9.51%
18,COc1ccccc1NC(=O)COC(=O)c1ccccc1C(=O)N1CCN(c2ccccc2)CC1,-42.3%
19,CCOc1ccc2ncc(S(=O)(=O)c3ccccc3)c(N3CCN(c4ccccc4)CC3)c2c1,-2.21%
20,O=C(NCCc1ccccc1)c1cc(-c2ccccc2)c(N2CCOCC2)s1,3.07%
21,Cc1ccc(C(=O)OCC(=O)c2ccc(CC(=O)N3CCOCC3)s2)cc1C,-31.2%
22,Cc1ccc(S(=O)(=O)N(CC(O)CN2CCCCC2)c2cccc([N+](=O)[O-])c2)cc1 (centres unmarked),-78.8%
23,CCCN1C(=O)C(O)(CC(=O)c2ccc3c(c2)OCCO3)c2ccccc21 (centres unmarked),7.24%
